Data: PubChem BioAssay AID1053125 (Broad Institute, 2014)
Potency and affinity values are given separately. The source made the active and inactive calls.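 Rule for the calls: active = viability loss whose fitted half-maximal concentration is at most twice the top valid tested dose; inconclusive = flat curve with 30 to 70% loss, or poor fit; inactive = the rest.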

Assay: viability loss in HepG2 liver cells – cell-based, ATP luminescence, cherry-pick, set 6, cytotoxicity control, dose response (AID 1053125);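 note: negative values mean loss of viability signal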
Settings: ATP luminescence (CellTiter-Glo), 72 h; series mostly up to 26 µM
In the case of `N#CC1=C(N)Oc2cc(O)ccc2C1c1ccc2c(c1)OCO2` (stereo not drawn), the outcome is reported as “inactive”.
With `CC(C)OP(=O)(O)NC(=O)c1ccccc1` the outcome was “inactive”.
For `CC12CC(c3ccccc3O1)C(C(=O)OCc1ccccc1)C(=O)N2` (stereo not drawn), the outcome was “inactive”.
